Experiment [1] is described as follows: inhibitors of TNFa-induced NFkB p65 translocation, primary screen, imaging, HUVEC, MLSMR starter and 10KST1 sets (AID 438;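 active means inhibition above 20% together with a positive visual image hit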;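 further: compound added about 3h40 before a 20 min TNFalpha stimulation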;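 on inhibition: signal is the nuclear over cytoplasmic p65 intensity ratio per well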). The note with it: HUVEC TNFa-induced p65 nuclear translocation; cell count: measured here: nuclei count (cytotoxicity indicator), at 2.08 µM; inhibition: at 2 µM, stronger effect = higher value, 0% TNFa-plus-vehicle, 100% no-TNFa wells.
Experiment [2] is described as follows: inhibitors of mutant huntingtin aggregation, primary screen, imaging, exon1htt(103Q)mCFP cells, high-content imaging (AID 483;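 active means visual image review flags a hit and inhibition of aggregation exceeds 20%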;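 further: compound exposure lasted 3 days before fixation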;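 on nuclei count: percent of the per-plate median nuclei count of sample wells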). The note with it: exon1htt(103Q)mCFP cell line, aggregate imaging, at 2 µM; inhibition of aggregation: stronger effect = higher value; nuclei count: measured here: cell count, toxicity.
Experiment [3] in a line: inhibitors of E-selectin induction by TNFa, primary screen, imaging, HUVEC, immunofluorescence, MLSMR starter and 10KST1 sets (AID 487).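 On inhibition: signal is fraction of cell area covered by stained E-selectin grains.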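 On nuclei count: 100% = median nuclei count of all wells on the same plate.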 The following applies: HUVEC TNFalpha-induced E-selectin immunofluorescence imaging, at 2 µM; inhibition: stronger effect = higher value; nuclei count: measured here: cell number, toxicity.
A short description of experiment [4]: DUSP6 inhibitors restoring Erk phosphorylation by chemical complementation, primary imaging in DUSP6-transfected HeLa (AID 609;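 active means compounds giving at least 50% inhibition in the cell-based MKP-3 phosphatase rescue imaging test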;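 on inhibition: phospho-Erk level distribution per well compared with pooled transfected vehicle control wells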). The following applies: HeLa MKP-3 transfected, phospho-Erk imaging KS statistic, at 10 µM, cells stimulated with TPA for 15 min.
The target in experiment [5] is Dual specificity protein phosphatase 6 (Homo sapiens) (UniProt Q16828). The description is as above. The note with it: HeLa MKP-3 transfected, phospho-Erk imaging KS statistic; at 10 µM; stronger effect = higher value; cells stimulated with TPA for 15 min.
The target of experiment [6] is Voltage-gated potassium channel subunit beta-2 (Rattus norvegicus) (UniProt P62483). Kind of experiment: KvBeta enzyme negative modulators, primary screen, biochemical, NADPH fluorescence (AID 622;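 active means fluorescence slope higher than the sample average by over 3 SD, cut at about -0.22 in these data, passing the limit was not always enough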;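 further: slope of raw intensity against log time taken from 70 to 1610 s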). The note with it: recombinant KvBeta, 4-cyanobenzaldehyde reduction, at 10 µM, stronger effect = higher value.
The target is the same in experiment [7]. The experiment can be described thus: KvBeta positive modulators, primary screen, biochemical, NADPH fluorescence (AID 623;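 active means NADPH fluorescence slope more negative than the mean of all samples by about 3 SD, 99.7% confidence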;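 further: fluorescence intensity change per second fitted from 20 to 320 s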). The following applies: Recombinant KvBeta, NADPH fluorescence decrease slope, 10 min; at 10 µM; stronger effect = lower value.
The target in experiment [8] is Alpha-2C adrenergic receptor (Homo sapiens) (UniProt P18825). The experiment can be described thus: modulators of alpha2C/GIRK thallium flux, primary screen, cell-based, HEK293 alpha2C/GIRK1/2 (AID 624;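 active means fluorescence slope after compound addition differing from the mean of all screened samples at 99.7% confidence, in either direction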;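 further: slope of fluorescence ratio to pre-addition baseline per second over 15 to 24 s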). The note with it: thallium flux BTC fluorescence, at 10 µM, actives lie on both sides.
The target of experiment [9] is Muscarinic acetylcholine receptor M4 (Homo sapiens) (UniProt P08173). The experiment can be described thus: compounds altering M4/GIRK thallium flux, either direction, primary screen, M4 allosteric agonist project, cell-based, HEK293 M4/GIRK, BTC-AM (AID 625;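 active means fluorescence slope after compound addition differing from the mean of all tested samples at 99.7% confidence, mostly higher but some lower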;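 further: thallium influx through GIRK channels coupled to M4 in HEK293 cells with BTC-AM dye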). The note with it: at 10 µM, actives lie on both sides.
Experiment [10] can be described thus: inhibitors of larval lipid processing in zebrafish, primary screen, whole organism, PED6 fluorescence, gall bladder and intestine (AID 686;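 active means a full or partial loss of lipid-probe fluorescence in the fish gall bladder, intestine or both, judged by eye; inactive means no fluorescence loss, or compound toxic to the fish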;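 further: larvae 5 to 7 days old with five fish per well; signal comes from phospholipase A2 cleavage of quenched PED6 carried via bile; overnight exposure to compound and PED6 before scoring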). The note with it: Zebrafish larvae PED6 lipid processing, fluorescence scoring; screened at 20 µM (by protocol).
Experiment [11] is described as follows: inhibitors of Chlamydomonas gravitaxis, primary screen, whole organism, Chlamydomonas reinhardtii, WT vs cilia-less mutant, absorbance, 96-well (AID 463189;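 active means inhibition at or above 50% relative to wild type and mutant plate controls; inactive means inhibition below 50%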;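 further: 0% = wild type cc124 cells in DMSO and 100% = ciliumless bld1 mutant cells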). The following applies: OD600 absorbance, 2 days, at 10 µM, stronger effect = higher value.
Experiment [12] can be described thus: inhibitors of Sendai virus-induced IRF3 signaling, primary screen, TLR/RLR signaling modifier project, cell-based, Sendai virus stimulus, luciferase, 10K MLSCN set (AID 602276;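 active means inhibition at or above 50% at 10 µM; inactive means inhibition below 50%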;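 further: firefly luciferase from ISG56 promoter only with Renilla not read in this screen; 0% = Sendai virus plus DMSO and 100% = medium plus DMSO without virus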). The following applies: HEK293 RL24 IRF3 luciferase reporter, at 10 µM, stronger effect = higher value. A general note: In a reporter assay the amount or activity of a reporter protein is the signal.

Experiment [13] in a line: inhibitors of poly I:C-induced TLR3 signaling, primary screen, cell-based, poly I:C stimulus, luciferase, 10K MLSCN set (AID 602277;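 active means inhibition of the reporter signal at or above 50%; inactive means inhibition below 50%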). The following applies: HEK293-TLR3 RL24 IRF3 luciferase reporter, at 10 µM, stronger effect = higher value.
The mark [14] stands for this setting: measured here: cell density z-score.
The mark [15] stands for this setting: measured here: nuclear c-Myc green intensity z-score.
The mark [16] stands for this setting: measured here: nuclear pErk red intensity z-score, stronger effect = higher value.

Each structure is given as a SMILES string. Calls of active or inactive are those of the source.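 How the source made its calls, unless noted: active means visually confirmed hit in the image check and inhibition above 20%; inconclusive means visually confirmed hit but inhibition not above 20%; inactive means no visual hit in the image check.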

Sequence of Muscarinic acetylcholine receptor M4 (Homo sapiens) (P08173 whole entry, looked up): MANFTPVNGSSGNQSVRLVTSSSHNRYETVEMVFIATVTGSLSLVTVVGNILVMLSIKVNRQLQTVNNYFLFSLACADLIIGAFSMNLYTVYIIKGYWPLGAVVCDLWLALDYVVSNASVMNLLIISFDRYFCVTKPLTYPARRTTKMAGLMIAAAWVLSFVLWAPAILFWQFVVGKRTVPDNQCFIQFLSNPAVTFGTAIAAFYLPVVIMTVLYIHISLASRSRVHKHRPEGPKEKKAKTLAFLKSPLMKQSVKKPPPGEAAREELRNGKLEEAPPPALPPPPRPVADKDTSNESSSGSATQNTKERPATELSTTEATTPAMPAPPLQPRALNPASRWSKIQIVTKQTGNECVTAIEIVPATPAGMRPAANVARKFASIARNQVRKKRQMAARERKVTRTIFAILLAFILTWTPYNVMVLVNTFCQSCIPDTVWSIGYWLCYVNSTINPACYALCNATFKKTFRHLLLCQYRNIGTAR
Sequence of Dual specificity protein phosphatase 6 (Homo sapiens) (Q16828 whole entry, looked up): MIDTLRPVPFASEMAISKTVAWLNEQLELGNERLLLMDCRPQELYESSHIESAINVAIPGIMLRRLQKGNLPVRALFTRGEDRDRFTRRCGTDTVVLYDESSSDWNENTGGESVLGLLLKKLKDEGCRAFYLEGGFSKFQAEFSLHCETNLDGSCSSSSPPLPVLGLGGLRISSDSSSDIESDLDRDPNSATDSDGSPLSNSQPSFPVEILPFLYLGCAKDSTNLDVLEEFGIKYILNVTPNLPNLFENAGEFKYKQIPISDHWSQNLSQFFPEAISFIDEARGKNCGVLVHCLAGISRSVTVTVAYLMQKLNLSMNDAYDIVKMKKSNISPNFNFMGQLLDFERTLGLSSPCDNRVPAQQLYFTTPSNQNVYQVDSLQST
Sequence of Alpha-2C adrenergic receptor (Homo sapiens) (P18825 whole entry, looked up): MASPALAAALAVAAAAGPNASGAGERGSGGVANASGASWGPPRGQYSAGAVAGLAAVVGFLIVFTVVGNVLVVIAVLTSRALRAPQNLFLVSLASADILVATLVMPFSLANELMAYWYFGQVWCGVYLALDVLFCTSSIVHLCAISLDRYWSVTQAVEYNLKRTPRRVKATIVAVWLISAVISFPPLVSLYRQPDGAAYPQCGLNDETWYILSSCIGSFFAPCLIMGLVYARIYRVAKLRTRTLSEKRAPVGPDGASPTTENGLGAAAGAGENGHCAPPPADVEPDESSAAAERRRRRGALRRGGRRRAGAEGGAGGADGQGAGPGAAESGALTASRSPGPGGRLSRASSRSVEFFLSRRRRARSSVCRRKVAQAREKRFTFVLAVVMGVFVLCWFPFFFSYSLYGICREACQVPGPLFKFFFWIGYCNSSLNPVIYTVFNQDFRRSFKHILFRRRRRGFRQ
Sequence of Voltage-gated potassium channel subunit beta-2 (Rattus norvegicus) (P62483 whole entry, looked up): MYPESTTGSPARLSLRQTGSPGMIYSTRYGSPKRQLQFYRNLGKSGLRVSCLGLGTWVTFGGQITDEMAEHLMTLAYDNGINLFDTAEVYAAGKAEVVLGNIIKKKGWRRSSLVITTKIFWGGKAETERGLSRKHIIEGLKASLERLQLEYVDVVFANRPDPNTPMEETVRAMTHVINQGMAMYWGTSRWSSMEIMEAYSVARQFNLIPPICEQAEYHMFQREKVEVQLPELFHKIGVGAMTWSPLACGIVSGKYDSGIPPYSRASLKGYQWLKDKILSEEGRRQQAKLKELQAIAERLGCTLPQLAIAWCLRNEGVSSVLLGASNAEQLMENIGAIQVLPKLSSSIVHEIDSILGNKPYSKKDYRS

Regarding `CCOC(=O)C1=C(N)c2ccccc2CC1C(C)C` (stereo not given), in experiment [1], the cell count was 579. For the same molecule, the inhibition in experiment [1] was 9% (inactive); in experiment [3], -86.6% (inactive); in [5] it was 4.72% (inactive); in experiment [11], 36% (inactive); in experiment [12], 17.7% (inactive); in experiment [13], 26.3% (inactive). Also, the inhibition of aggregation in [2] is -22.6% (inactive). Moreover, the figures for the nuclei count in [2] and in [3] were 108% and 124%, respectively. Moreover, the z-score in [4] (setting [14]) is 2.18; in experiment [4] (setting [15]) it was -1.31; in experiment [4] (setting [16]), -0.876. Further, the values for the fluorescence slope in experiment [6] and in experiment [9] were -0.46 (inactive) and 0.00588 (inactive), respectively. The NADPH fluorescence slope in experiment [7] was -2.5e-05 (inactive). Further, the slope in [8] is 0.00503 (inactive). Also, the molecule was called inactive in experiment [10].

Take `CCCC1Cc2c(sc3ncnc(N)c23)CO1` (stereo not given): the cell count in experiment [1] worked out at 492. The inhibition in experiment [1] was -5.3% (inactive); in experiment [3], -49.3% (inactive); in experiment [5], -1.98% (inactive); in experiment [11] it was 1.24% (inactive); in experiment [12], -2.55% (inactive); in experiment [13], 5.36% (inactive). Besides, the inhibition of aggregation in experiment [2] is -8% (inactive). The nuclei count in [2] stood at 80.5%; in experiment [3], 139%. The z-score was -0.574 in [4] (setting [14]), -0.569 in [4] (setting [15]) and 0.241 in experiment [4] (setting [16]). For the same molecule, the fluorescence slope in [6] was -0.411 (inactive); in experiment [9] it was 0.00429 (inactive). For the same molecule, the NADPH fluorescence slope in [7] was -4.2e-05 (inactive). In addition, the slope in experiment [8] is 0.00633 (inactive). Also, the molecule was classed as inactive in [10].

As for `COC(=O)c1cc(Br)c(=O)n(-c2nccs2)c1`, the cell count in experiment [1] was 750. The inhibition in experiment [1] was -4.2% (inactive); in [3], -134% (inactive); in [5], 38.2% (inactive); in [11], 6.75% (inactive); in experiment [12], -0.165% (inactive); in [13], 1.38% (inactive). The inhibition of aggregation in experiment [2] is -14.3% (inactive). Moreover, the nuclei count came out at 102% in [2] and 142% in experiment [3]. The z-score was -1.41 in experiment [4] (setting [14]), 0.813 in experiment [4] (setting [15]) and -2.4 in [4] (setting [16]). The figures for the fluorescence slope in [6] and in experiment [9] were -0.421 (inactive) and 0.00469 (inactive), respectively. For the same molecule, in [7], the NADPH fluorescence slope is -5.6e-05 (inactive). Further, the slope in experiment [8] is 0.00443 (inactive). Also, the result in [10] was inactive.

In the case of `COC(=O)c1ccccc1NC(=O)CSc1nnc(-c2ccncc2)o1`, the cell count in experiment [1] came out at 372. The inhibition was -9.3% (inactive) in experiment [1]; -75.9% (inactive) in [3]; 3.42% (inactive) in [5]; 4.81% (inactive) in [11]; 5.8% (inactive) in experiment [12]; 19.8% (inactive) in [13]. Moreover, the inhibition of aggregation in experiment [2] is 3.1% (inactive). Also, the figures for the nuclei count in experiment [2] and in [3] were 99.2% and 128%, respectively. The z-score in experiment [4] (setting [14]) is 0.433; in experiment [4] (setting [15]), -0.668; in experiment [4] (setting [16]), -1.26. In addition, the fluorescence slope in experiment [6] is -0.471 (inactive); in experiment [9] it was 0.00541 (inactive). For the same molecule, the NADPH fluorescence slope in experiment [7] is -4.2e-05 (inactive). In [8], the slope was 0.00552 (inactive). Also, in experiment [10], the molecule was called inactive.

For the molecule `CCN(CC)CCN1C(=O)C(=O)/C(=C(/O)c2c(C)[nH]c(C(=O)OC)c2C)C1c1ccco1` (stereo not given), in experiment [1], the cell count stood at 572. Also, the inhibition in [1] is -11.8% (inactive); in [3], 26.1% (inactive); in experiment [5], -11.9% (inactive); in experiment [11], 4.53% (inactive); in experiment [12], 4.22% (inactive); in experiment [13] it was 6.98% (inactive). Moreover, the inhibition of aggregation in experiment [2] was -5.3% (inactive). Further, the nuclei count in experiment [2] came to 105%; in experiment [3], 120%. The figures for the z-score in [4] (setting [14]), in experiment [4] (setting [15]) and in experiment [4] (setting [16]) were -1.72, 1.35 and -0.00455, respectively. In addition, the fluorescence slope in experiment [6] was -0.473 (inactive); in experiment [9], 0.00487 (inactive). The NADPH fluorescence slope in [7] was -1.4e-05 (inactive). The slope in experiment [8] is 0.00421 (inactive). Besides, in experiment [10], the result was inactive.

The inhibition is the relative decrease from the control value, in per cent.

The values above are taken from PubChem BioAssay.
